PubChem BioAssay (NCATS)
Where “and” joins values, the source holds several entries; their conditions need not be identical. Equal values may be shown once. Inconclusive results are not listed. Calls of active or inactive are those of the source. Unless noted, calls come from the whole dose curve; as a rule, active = well fitted curve in the direction sought with a large enough effect; inconclusive = small, poorly fitted or top-dose-only effect, or another doubt; inactive = no such curve, though single readings can be large; an effect the other way counts as inactive or inconclusive. Where a SMILES comes first, the peptide text is derived from it. [ ]: non-standard residue; d: D form. ξ: configuration not given here. ξLac(3-iPr) = CC(C)CC(O)C(=O)O; NMeV = CN[CH](C(=O)O)C(C)C; βAla = NCCC(=O)O

Key:
[1] = target: Calcium and integrin-binding protein 1 (Homo sapiens) (UniProt Q99828); test: Primary qHTS for Identification of Calcium Integrin Binding Protein 1 (CIB1) Competitor (AID 1508620);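 note: GST tagged CIB1 binding a fluorescein labelled alphaIIb integrin peptide tracer; top concentration of the series differs between compounds; % is set by controls: 0 for no effect and ±100 for the full control effect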
How it was run: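 Fluorescence polarization competition: GST-tagged CIB1 (1 uM final) preincubated with compound 15 min at room temperature, then FITC-labelled alphaIIb peptide (100 nM final) added. After 15 min at room temperature, polarization read at Ex 480/Em 540.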

[2] = Primary qHTS for inhibitors of nuclear receptor binding SET domain protein 2 (NSD2) in an RCH-ACV wild type WT cells (2C) (AID 1645877); note: nearly all actives have a fitted effect of over 70% in size; note: potency is the fitted concentration of half-maximal effect
[3] = target: Cytochrome P450 2C9 (Homo sapiens) (UniProt P11712); test: Cytochrome P450 family 2 subfamily C member 9 (CYP2C9) small molecule antagonists: luciferase biochemical (cell-free) qHTS assay (AID 1645842; active = well fitted curve in the direction sought with a large enough effect in the repeat runs; an effect the other way counts as inactive or inconclusive; note: nearly all actives have a fitted effect of over 55% in size; note: potency is the fitted concentration of half-maximal effect; for activity change, negative = inhibition: % is set by controls: 0 for no effect and ±100 for the full control effect)
How it was run: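 Luminescence, after 20 min with luciferin detection reagent, reflected CYP2C9 turnover during a 1 h NADPH-driven reaction at 37C. Enzyme-substrate mix contained 0.4% bovine serum albumin and was preincubated with compound 10 min at room temperature.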

[4] = target: N-terminal Xaa-Pro-Lys N-methyltransferase 1 (Homo sapiens) (UniProt Q9BV86); test: Confirmatory qHTS for Inhibitors of N-terminal methyltransferase 1 (NTMT1): MTaseGlo Assay (AID 1645874); note: potency is the fitted concentration of half-maximal effect; nearly all actives have a fitted effect of over 65% in size
How it was run: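 NTMT1 (125 nM) preincubated 15 min with compound and 100 uM SAM, then 1 uM SPKRIA peptide added for 30 min at room temperature. SAH detected by MTase-Glo luminescence; normalized to no-enzyme and DMSO controls, fitted to 4-parameter Hill.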

[5] = Primary qHTS for inhibitors of nuclear receptor binding SET domain protein 2 (NSD2) in an isogenic RCH-ACV NSD2 p.E1099K mutant (9B) (AID 1645876); note: nearly all actives have a fitted effect of over 70% in size; note: potency is the fitted concentration of half-maximal effect
[6] = target: Catechol O-methyltransferase (Homo sapiens) (UniProt P21964); test: Confirmatory Screen for Target Class Profiling of Small Molecule Inhibitors of Methyltransferases (AID 1745852; calls by dose curve; note: potency is the fitted concentration of half-maximal effect; for activity change, negative = inhibition: % is set by controls: 0 for no effect and ±100 for the full control effect); details: MTase-Glo luminescence, SAH detection, recombinant enzyme; measured here: COMT max response; stronger effect = lower value
[7] = target: Guanidinoacetate N-methyltransferase (Homo sapiens) (UniProt Q14353); test: as above; details: activity change, negative = inhibition: at 57.3 µM (top of the series) unless noted
[8] = target: Nicotinamide N-methyltransferase (Homo sapiens) (UniProt P40261); test: as above; details: MTase-Glo luminescence, SAH detection, recombinant enzyme; measured here: NNMT max response; stronger effect = lower value
[9] = target: Phenylethanolamine N-methyltransferase (Homo sapiens) (UniProt P11086); test: as above; details: MTase-Glo luminescence, SAH detection, recombinant enzyme; measured here: PNMT max response; stronger effect = lower value
[10] = target: Cytochrome P450 2D6 (Homo sapiens) (UniProt P10635); test: Cytochrome P450 family 2 subfamily D member 6 (CYP2D6) small molecule antagonists: luciferase biochemical (cell-free) qHTS assay (AID 1645840; active = well fitted curve in the direction sought with a large enough effect in the repeat runs; an effect the other way counts as inactive or inconclusive; note: % is set by controls: 0 for no effect and ±100 for the full control effect; nearly all actives have a fitted effect of over 55% in size)
How it was run: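 P450-Glo luminescent screen: recombinant CYP2D6 enzyme–proluciferin substrate mix preincubated with compound 10 min at room temperature, then NADPH regeneration added for 1 h at room temperature. Detection reagent added for 20 min; luciferin light read as relative luminescence units.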

Chain of Nicotinamide N-methyltransferase (Homo sapiens) (P40261 whole entry, looked up): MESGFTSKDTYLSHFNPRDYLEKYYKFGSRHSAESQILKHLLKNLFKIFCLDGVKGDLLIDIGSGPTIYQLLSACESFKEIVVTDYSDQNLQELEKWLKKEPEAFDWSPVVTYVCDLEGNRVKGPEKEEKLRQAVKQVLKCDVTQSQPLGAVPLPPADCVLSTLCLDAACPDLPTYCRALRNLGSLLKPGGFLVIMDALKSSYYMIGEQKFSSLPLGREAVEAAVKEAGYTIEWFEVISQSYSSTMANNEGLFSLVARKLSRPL
Chain of Calcium and integrin-binding protein 1 (Homo sapiens) (Q99828 whole entry, looked up): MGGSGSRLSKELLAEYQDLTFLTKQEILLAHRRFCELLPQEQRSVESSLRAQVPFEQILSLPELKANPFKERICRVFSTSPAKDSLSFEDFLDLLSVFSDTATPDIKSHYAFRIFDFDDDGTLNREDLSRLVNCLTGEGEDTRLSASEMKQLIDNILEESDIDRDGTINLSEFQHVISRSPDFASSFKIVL
Chain of Cytochrome P450 2C9 (Homo sapiens) (P11712 whole entry, looked up): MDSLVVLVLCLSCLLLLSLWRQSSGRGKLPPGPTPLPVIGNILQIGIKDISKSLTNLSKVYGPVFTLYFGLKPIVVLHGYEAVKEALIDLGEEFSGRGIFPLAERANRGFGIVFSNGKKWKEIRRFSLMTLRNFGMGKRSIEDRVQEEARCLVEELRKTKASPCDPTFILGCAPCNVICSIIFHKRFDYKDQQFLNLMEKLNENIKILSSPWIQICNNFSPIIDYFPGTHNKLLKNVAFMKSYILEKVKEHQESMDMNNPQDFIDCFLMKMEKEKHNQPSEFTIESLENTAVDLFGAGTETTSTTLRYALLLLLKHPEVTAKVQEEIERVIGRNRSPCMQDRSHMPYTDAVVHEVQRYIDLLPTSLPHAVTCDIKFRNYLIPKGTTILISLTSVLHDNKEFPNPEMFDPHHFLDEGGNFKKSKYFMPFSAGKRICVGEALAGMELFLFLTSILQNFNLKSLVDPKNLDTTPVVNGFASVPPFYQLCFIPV
Chain of Catechol O-methyltransferase (Homo sapiens) (P21964 whole entry, looked up): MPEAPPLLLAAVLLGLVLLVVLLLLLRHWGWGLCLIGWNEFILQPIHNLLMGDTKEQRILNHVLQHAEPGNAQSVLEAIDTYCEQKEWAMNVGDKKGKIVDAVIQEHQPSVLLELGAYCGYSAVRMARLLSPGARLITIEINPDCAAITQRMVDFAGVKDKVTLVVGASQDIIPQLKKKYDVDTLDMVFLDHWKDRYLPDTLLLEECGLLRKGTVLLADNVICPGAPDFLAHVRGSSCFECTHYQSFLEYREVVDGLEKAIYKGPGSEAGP
Chain of Phenylethanolamine N-methyltransferase (Homo sapiens) (P11086 whole entry, looked up): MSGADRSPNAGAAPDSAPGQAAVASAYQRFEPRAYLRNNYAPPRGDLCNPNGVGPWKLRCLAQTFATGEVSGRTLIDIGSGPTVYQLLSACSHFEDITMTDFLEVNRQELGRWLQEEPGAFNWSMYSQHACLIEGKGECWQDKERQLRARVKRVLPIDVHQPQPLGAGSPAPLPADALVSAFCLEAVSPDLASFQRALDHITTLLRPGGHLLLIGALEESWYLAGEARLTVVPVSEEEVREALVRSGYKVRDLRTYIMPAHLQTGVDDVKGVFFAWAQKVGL
Chain of Cytochrome P450 2D6 (Homo sapiens) (P10635 whole entry, looked up): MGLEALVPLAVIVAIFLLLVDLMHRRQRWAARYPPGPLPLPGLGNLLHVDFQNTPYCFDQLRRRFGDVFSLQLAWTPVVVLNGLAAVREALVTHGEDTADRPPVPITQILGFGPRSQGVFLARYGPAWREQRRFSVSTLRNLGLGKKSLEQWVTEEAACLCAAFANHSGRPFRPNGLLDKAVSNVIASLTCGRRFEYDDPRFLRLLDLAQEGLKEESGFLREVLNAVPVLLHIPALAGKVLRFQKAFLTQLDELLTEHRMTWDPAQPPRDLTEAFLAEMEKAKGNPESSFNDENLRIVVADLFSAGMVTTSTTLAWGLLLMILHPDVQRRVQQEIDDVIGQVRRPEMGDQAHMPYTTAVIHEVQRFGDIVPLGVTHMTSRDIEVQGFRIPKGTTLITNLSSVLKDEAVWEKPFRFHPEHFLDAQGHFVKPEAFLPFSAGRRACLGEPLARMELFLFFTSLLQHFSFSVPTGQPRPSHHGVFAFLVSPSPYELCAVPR
Chain of N-terminal Xaa-Pro-Lys N-methyltransferase 1 (Homo sapiens) (Q9BV86 whole entry, looked up): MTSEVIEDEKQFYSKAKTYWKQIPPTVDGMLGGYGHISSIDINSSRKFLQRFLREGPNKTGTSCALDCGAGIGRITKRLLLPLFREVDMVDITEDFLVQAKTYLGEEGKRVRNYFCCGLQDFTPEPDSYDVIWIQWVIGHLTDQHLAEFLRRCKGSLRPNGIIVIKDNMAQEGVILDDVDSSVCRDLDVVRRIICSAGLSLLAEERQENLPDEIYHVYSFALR

In the case of `C=C1C(=O)O[C@@H]2C[C@H](C)[C@@]3(O)C=C(C(C)=O)[C@]4(CC3C[C@H]12)C(=O)O[C@H]1C[C@@H](C)C(CCC(C)=O)=CC[C@H]14` (some centres not stated), the Potency [1] is reported as “inactive” and the Potency [2] is reported as 8.93 µM (active).
In the case of `CC1=CCC2C(C)(C)CCC[C@]2(C)[C@@]12CC[C@](C)(CC(=O)O)O2` (some centres not stated), the Potency [1] is reported as “inactive” and the Potency [2] is reported as “inactive”.
For `COc1cc(N2CCC(N3CCN(C)CC3)CC2)ccc1Nc1ncc(Cl)c(-c2c[nH]c3ccccc23)n1`, the Potency [3] was 19 µM (active), the Potency [4] was 55.5 µM (active) and the Potency [5] was 1.15 µM (active). For the same molecule, the Potency [2] was 1.84 µM (active), the activity [6] was -23.6% and the Potency [7] was 24.1 µM (active). It also gave an activity [8] of -32.6% and an activity [9] of -23.1%.
In the case of `CCOc1cc(C(=O)N2CCC(N3CCN(C)CC3)CC2)ccc1Nc1ncc2c(n1)N(C1CCCC1)c1ccccc1C(=O)N2C`, the Potency [3] is reported as “inactive”, the Potency [5] is reported as 1.15 µM (active) and 1.86 µM (active) and the Potency [2] is reported as 1.29 µM (active) and 1.66 µM (active).
With `CN(C)C1CCN(C(=O)c2ccc(NC(=O)Nc3ccc(-c4nc(N5CCOCC5)nc(N5CCOCC5)n4)cc3)cc2)CC1` the Potency [10] was “inactive”, the Potency [3] was “inactive” and the Potency [5] was 0.0417 µM (active). For the same molecule, the Potency [2] was 0.0332 µM (active).
In the case of `O=C1CSc2ccccc2N1Cc1cccc(C(F)(F)F)c1`, the Potency [1] is reported as “inactive”, the activity [6] is reported as -10.1% and the activity change, negative = inhibition [7] is reported as -5.12%. For the same molecule, the activity [8] was -46.9% and the activity [9] was -11.4%.
With `CCOC(=O)C(CCc1ccccc1)NC1CSC(c2cccs2)CN(CC(=O)O)C1=O` (configuration not stated) the Potency [5] was “inactive” and the Potency [2] was “inactive”.
For `CO[C@H]1O[C@@H]2O[C@]3(C)CC[C@H]4[C@H](C)CC[C@@H]([C@H]1C)[C@@]24OO3`, the Potency [2] was 7.28 µM (active).
In the case of `C=CC/C=C\C/C=C\CCCCCCCc1cccc(O)c1C(=O)O`, the Potency [5] is reported as “inactive” and the Potency [2] is reported as “inactive”.
With `O=C1OCc2cc3cccc(O[C@@H]4O[C@H](CO)[C@@H](O)[C@H](O)[C@H]4O)c3c(O)c21` the Potency [5] was “inactive” and the Potency [2] was “inactive”.
For `Cc1nc(NC(=O)N2CCCC2C(N)=O)sc1-c1csc(C(C)(C)C)n1` (configuration not stated), the Potency [5] was 4.59 µM (active) and the Potency [2] was 4.09 µM (active).
With `COc1cc(/C=C/CO)cc(OC)c1O[C@@H]1O[C@H](CO[C@@H]2O[C@H](CO)[C@@H](O)[C@H](O)[C@H]2O)[C@@H](O)[C@H](O)[C@H]1O` the Potency [5] was “inactive” and the Potency [2] was “inactive”.
In the case of `CC1=C2C3OC(=O)C(C)C3(O)CCC2(C)CCC1O` (configuration not stated), the Potency [5] is reported as “inactive” and the Potency [2] is reported as “inactive”.
For `CC(C)CC1OC(=O)C2CCCN2C(=O)CCNC(=O)C(Cc2ccccc2)NC(=O)C(C(C)C)N(C)C(=O)C(C(C)C)N(C)C1=O` (configuration not stated) (cyclo([ξLac(3-iPr)][NMeV][NMeV]F[βAla]P); configuration not given here), the Potency [5] was “inactive” and the Potency [2] was “inactive”.
For `CC(C)(O[C@@H]1O[C@H](CO)[C@@H](O)[C@H](O)[C@H]1O)C(OC(=O)/C=C\c1ccc(O)cc1)C(=O)OCc1ccc(O[C@@H]2O[C@H](CO)[C@@H](O)[C@H](O)[C@H]2O)cc1` (some centres not stated), the Potency [5] was “inactive” and the Potency [2] was “inactive”.
For `COC(=O)C1(C)c2[nH]c3ccccc3c2CCN1C(=O)CCl` (configuration not stated), the Potency [5] was 2.58 µM (active) and the Potency [2] was 2.58 µM (active).
For `CC1(C(=O)O)CCCC2(C)C3CCC4CC3(CCC12)CC4=O` (configuration not stated), the Potency [5] was “inactive”.
With `C=C(C)C(=O)OC1CC2(C)OC(=CC2=O)C(=C)CC2OC(=O)C(COC)C12` (configuration not stated) the Potency [5] was 4.01 µM (active), the Potency [2] was 1.79 µM (active) and the activity [6] was -94%. The activity change, negative = inhibition [7] was -5.17%, the activity [8] was -5.26% and the activity [9] was -4.08%.
With `C=C(CO[C@@H]1O[C@H](CO[C@@H]2OC[C@](O)(CO)[C@H]2O)[C@@H](O)[C@H](O)[C@H]1O)C1Cc2cc(C(C)=O)ccc2O1` (some centres not stated) the Potency [5] was “inactive” and the Potency [2] was “inactive”.
In the case of `C=C1C[C@]23C[C@H]1[C@@H](O)C[C@H]2[C@@]12C=C[C@H](O)[C@@](C)(C(=O)O1)[C@H]2[C@@H]3C(=O)O`, the Potency [5] is reported as “inactive” and the Potency [2] is reported as “inactive”.
For `CC(=O)CCC1=C(C)C(O[C@@H]2O[C@H](CO)[C@@H](O)[C@H](O)[C@H]2O)C(O)CC1(C)C` (some centres not stated), the Potency [5] was “inactive” and the Potency [2] was “inactive”.
With `CC(=O)O[C@H]1CC(C)(C)CC2[C@@]13[C@H](O)C[C@]1(C)[C@@]2(CCC2[C@@]4(C)CC[C@H](O[C@@H]5OC[C@H](O[C@@H]6O[C@H](CO)[C@@H](O)[C@H](O)[C@H]6O[C@@H]6OC[C@@H](O)[C@H](O)[C@H]6O)[C@H](O)[C@H]5O[C@@H]5O[C@H](CO)[C@@H](O)[C@H](O)[C@H]5O)C(C)(C)C4CC[C@]21C)O[C@@H]3O` (some centres not stated) the Potency [5] was 0.346 µM (active) and the Potency [2] was 1.09 µM (active).
For `C[C@@H]1CC[C@]2(C(=O)OC3OC(CO)C(O)C(O)C3O)CC[C@]3(C)C(=CCC4[C@@]5(C)CC[C@H](O)[C@](C)(C(=O)O)C5CC[C@]43C)C2[C@]1(C)O` (some centres not stated), the Potency [5] was “inactive” and the Potency [2] was “inactive”.
With `CCc1c(-c2ccccc2)c(-c2ccccc2)nn1-c1ccccc1-c1cccc(OCC(=O)O)c1` the Potency [5] was “inactive”, the Potency [2] was “inactive” and the activity [6] was -1.93%. It also gave an activity change, negative = inhibition [7] of 0%, an activity [8] of -56% and an activity [9] of -7.07%.
With `CC(O)c1cc(C(=O)N[C@@H](C)Cn2ccc(-c3ccc(C#N)c(Cl)c3)n2)n[nH]1` (some centres not stated) the Potency [2] was 20.9 µM (active).
